Columns and labels:
Experiment in all cases: DAPPL (digital affinity profiling via proximity ligation, sequencing); 10 mM Tris-HCl pH 7.5, 50 mM NaCl, 1 mM DTT, 4% glycerol, room temperature, 30 min; GST-TFs on glutathione beads, 16-mer random dsDNA library, 0.1% formaldehyde crosslink after washing; high values mean tight binding
[1] = biological target: T1, FLI1 (Homo sapiens, UniProt Q01543 1-452); conditions: protein: recombinant; tags: N-terminal GST; dsDNA, one strand shown
T1 sequence: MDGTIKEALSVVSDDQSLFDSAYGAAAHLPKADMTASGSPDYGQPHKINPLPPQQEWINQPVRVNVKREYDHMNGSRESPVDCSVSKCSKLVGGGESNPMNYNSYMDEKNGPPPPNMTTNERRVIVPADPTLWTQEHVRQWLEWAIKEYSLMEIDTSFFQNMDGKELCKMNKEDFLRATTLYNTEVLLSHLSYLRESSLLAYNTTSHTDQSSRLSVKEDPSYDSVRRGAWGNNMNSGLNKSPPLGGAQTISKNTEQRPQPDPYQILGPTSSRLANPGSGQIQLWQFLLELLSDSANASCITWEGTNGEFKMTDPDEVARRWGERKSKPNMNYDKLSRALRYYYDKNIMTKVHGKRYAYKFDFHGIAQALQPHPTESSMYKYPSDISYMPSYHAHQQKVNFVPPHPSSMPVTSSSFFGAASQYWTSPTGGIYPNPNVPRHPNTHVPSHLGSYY
Outline: (§1)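 GST fusions of human transcription factors were expressed in yeast and captured with glutathione beads. Once given DNA barcodes and pooled alongside a tag-only sample, they were incubated for 30 min at room temperature with 200 nmole of a random double-stranded 16-mer DNA library in Tris/NaCl/DTT/glycerol buffer, then washed, crosslinked (0.1% formaldehyde), proximity-ligated, PCR-amplified and sequenced on an Illumina NextSeq500. The binding signal of each hexamer is its read frequency for a factor divided by its frequency for the tag-only sample.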

[2] = biological target: T2, ELK1 (Homo sapiens, UniProt P19419 1-428); conditions: protein: recombinant; tags: N-terminal GST; dsDNA, one strand shown
T2 sequence: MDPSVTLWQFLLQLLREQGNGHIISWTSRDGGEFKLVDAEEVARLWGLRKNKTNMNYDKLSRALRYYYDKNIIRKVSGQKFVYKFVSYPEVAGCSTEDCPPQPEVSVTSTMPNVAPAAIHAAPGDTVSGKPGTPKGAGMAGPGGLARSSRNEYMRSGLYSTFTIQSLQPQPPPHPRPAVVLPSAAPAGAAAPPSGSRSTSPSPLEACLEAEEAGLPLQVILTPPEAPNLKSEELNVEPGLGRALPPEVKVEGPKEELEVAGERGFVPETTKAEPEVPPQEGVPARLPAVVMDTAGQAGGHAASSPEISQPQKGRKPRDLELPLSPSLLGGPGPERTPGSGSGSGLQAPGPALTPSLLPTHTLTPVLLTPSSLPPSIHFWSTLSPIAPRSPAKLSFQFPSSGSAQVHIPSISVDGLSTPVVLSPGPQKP
Outline: as §1

[3] = biological target: T3, GABPA (Homo sapiens, UniProt Q06546 1-454); conditions: protein: recombinant; tags: N-terminal GST; dsDNA, one strand shown
T3 sequence: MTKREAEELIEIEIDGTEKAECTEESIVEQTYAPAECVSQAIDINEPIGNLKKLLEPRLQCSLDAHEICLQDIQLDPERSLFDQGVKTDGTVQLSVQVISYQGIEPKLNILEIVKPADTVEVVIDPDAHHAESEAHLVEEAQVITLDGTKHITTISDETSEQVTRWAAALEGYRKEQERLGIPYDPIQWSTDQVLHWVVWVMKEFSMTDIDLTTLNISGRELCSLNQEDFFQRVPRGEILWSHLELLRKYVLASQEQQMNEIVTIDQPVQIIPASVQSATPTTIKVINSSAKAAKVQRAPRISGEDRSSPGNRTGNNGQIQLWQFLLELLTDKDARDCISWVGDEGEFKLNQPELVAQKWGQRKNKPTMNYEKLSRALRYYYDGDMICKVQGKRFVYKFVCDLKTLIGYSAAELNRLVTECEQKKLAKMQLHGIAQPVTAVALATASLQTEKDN
Outline: as §1

[4] = biological target: T4, ERG (Homo sapiens, UniProt P11308 1-479); conditions: protein: recombinant; tags: N-terminal GST; dsDNA, one strand shown
T4 sequence: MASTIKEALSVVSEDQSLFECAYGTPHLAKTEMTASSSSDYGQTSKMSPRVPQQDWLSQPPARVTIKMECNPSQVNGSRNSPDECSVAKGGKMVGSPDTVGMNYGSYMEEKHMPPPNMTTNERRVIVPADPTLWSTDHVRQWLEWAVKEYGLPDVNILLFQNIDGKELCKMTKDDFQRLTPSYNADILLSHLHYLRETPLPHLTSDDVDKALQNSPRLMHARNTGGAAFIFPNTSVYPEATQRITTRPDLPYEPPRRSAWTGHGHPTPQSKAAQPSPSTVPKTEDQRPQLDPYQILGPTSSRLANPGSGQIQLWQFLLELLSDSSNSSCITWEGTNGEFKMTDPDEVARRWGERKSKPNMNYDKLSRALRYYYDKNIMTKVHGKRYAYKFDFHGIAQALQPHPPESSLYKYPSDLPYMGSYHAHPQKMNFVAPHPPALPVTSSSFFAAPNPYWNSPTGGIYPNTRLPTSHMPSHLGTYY
Outline: as §1

[5] = biological target: ELF1 (Homo sapiens, UniProt P32519 1-619); conditions: protein: recombinant; tags: N-terminal GST; dsDNA, one strand shown
ELF1, sequence (P32519 whole entry): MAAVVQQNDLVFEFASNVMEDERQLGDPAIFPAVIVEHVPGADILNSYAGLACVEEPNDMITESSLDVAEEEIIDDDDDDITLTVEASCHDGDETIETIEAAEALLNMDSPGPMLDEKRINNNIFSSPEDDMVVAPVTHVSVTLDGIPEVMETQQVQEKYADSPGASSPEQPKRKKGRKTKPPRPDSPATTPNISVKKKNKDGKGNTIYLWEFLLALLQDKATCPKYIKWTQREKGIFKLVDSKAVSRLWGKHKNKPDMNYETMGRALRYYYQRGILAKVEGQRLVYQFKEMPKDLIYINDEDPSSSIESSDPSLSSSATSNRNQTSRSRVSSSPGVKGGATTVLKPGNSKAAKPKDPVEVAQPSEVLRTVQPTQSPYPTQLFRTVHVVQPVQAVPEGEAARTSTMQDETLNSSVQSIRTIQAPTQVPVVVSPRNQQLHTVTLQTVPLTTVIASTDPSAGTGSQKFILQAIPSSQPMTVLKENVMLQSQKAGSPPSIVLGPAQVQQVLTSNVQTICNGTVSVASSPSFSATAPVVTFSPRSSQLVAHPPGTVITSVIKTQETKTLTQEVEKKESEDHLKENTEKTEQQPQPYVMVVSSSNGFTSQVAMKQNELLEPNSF
Outline: as §1

[6] = biological target: T5, EHF (Homo sapiens, UniProt Q9NZC4 1-300); conditions: protein: recombinant; tags: N-terminal GST; dsDNA, one strand shown
T5 sequence: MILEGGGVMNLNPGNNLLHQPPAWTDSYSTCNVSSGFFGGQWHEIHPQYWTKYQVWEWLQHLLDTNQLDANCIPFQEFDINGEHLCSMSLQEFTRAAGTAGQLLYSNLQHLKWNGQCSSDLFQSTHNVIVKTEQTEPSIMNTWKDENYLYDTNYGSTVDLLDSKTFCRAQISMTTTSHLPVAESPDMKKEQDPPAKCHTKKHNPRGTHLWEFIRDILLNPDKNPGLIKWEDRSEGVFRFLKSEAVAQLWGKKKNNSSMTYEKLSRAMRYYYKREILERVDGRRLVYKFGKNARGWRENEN
Outline: as §1

[7] = biological target: SPI1 (Homo sapiens, UniProt P17947 1-270); conditions: protein: recombinant; tags: N-terminal GST; dsDNA, one strand shown
Outline: as §1

[8] = biological target: SPIB (Homo sapiens, UniProt Q01892 1-262); conditions: protein: recombinant; tags: N-terminal GST; dsDNA, one strand shown
SPIB, sequence (Q01892 whole entry): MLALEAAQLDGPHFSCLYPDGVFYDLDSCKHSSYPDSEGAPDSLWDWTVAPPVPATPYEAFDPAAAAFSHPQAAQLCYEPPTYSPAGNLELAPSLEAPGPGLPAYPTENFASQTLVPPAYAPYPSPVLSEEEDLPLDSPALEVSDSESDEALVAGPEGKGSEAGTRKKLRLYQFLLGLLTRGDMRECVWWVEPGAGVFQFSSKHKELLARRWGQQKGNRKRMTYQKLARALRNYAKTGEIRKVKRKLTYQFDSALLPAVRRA
Outline: as §1

[9] = biological target: T6, ELK3 (Homo sapiens, UniProt P41970 1-407); conditions: protein: recombinant; tags: N-terminal GST; dsDNA, one strand shown
T6 sequence: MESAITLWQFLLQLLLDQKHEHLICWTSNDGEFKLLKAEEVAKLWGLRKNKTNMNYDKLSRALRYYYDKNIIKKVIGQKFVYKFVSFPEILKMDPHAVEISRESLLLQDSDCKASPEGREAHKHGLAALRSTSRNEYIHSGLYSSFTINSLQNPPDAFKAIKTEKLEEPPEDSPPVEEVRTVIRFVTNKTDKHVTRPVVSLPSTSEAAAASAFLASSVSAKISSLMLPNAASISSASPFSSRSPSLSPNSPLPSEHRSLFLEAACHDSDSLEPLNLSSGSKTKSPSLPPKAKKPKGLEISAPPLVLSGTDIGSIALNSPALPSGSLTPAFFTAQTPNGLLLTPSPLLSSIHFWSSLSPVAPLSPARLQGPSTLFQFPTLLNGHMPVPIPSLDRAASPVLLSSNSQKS
Outline: as §1

[10] = biological target: T7, FEV (Homo sapiens, UniProt Q99581 1-238); conditions: protein: recombinant; tags: N-terminal GST; dsDNA, one strand shown
T7 sequence: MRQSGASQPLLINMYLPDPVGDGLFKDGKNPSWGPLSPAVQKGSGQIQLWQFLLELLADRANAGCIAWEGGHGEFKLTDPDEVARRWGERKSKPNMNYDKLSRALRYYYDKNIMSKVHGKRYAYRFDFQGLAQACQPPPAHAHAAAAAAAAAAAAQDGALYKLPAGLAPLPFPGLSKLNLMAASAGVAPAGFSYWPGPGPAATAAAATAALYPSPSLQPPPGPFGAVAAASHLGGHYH
Outline: as §1

[11] = biological target: ETV5 (Homo sapiens, UniProt P41161 1-510); conditions: protein: recombinant; tags: N-terminal GST; dsDNA, one strand shown
ETV5, sequence (P41161 whole entry): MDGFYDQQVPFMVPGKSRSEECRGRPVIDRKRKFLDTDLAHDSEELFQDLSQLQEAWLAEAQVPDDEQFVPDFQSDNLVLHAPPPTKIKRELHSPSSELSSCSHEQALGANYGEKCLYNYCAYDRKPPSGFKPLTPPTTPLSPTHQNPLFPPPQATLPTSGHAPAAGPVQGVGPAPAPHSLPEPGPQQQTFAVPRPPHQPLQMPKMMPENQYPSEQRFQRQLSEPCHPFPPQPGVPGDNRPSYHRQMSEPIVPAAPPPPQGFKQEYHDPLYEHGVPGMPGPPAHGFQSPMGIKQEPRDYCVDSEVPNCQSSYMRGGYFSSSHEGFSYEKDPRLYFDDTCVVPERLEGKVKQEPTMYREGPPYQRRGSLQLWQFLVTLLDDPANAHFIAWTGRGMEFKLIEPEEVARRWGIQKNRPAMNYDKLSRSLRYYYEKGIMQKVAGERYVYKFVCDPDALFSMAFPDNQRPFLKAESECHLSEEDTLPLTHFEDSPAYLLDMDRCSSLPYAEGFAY
Outline: as §1

[12] = biological target: HSF1 (Homo sapiens, UniProt Q00613 1-529); conditions: protein: recombinant; tags: N-terminal GST; chain copies: 3; dsDNA, one strand shown
HSF1, sequence (Q00613 whole entry): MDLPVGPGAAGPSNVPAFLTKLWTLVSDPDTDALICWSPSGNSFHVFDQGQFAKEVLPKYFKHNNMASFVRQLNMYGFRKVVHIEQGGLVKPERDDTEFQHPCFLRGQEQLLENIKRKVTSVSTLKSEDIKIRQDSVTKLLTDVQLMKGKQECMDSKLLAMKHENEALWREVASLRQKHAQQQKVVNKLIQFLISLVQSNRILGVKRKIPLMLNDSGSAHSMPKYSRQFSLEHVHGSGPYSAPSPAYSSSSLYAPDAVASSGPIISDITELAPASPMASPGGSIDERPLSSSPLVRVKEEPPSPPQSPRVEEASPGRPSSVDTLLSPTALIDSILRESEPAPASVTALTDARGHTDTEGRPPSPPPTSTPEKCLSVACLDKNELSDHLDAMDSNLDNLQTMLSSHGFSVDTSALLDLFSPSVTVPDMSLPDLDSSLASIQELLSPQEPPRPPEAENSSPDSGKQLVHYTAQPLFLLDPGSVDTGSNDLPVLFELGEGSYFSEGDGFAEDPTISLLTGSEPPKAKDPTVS
Outline: as §1

[13] = biological target: T8, SPIC (Homo sapiens, UniProt Q8N5J4 1-248); conditions: protein: recombinant; tags: N-terminal GST; dsDNA, one strand shown
T8 sequence: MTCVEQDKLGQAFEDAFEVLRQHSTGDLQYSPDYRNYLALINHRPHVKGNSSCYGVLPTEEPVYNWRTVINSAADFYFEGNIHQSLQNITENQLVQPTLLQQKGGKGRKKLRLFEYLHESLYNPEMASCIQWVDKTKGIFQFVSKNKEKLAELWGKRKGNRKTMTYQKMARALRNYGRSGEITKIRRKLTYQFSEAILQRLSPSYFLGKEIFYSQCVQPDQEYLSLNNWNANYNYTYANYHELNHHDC
Outline: as §1

[14] = biological target: ELF4 (Homo sapiens, UniProt Q99607 1-663); conditions: protein: recombinant; tags: N-terminal GST; dsDNA, one strand shown
ELF4, sequence (Q99607 whole entry): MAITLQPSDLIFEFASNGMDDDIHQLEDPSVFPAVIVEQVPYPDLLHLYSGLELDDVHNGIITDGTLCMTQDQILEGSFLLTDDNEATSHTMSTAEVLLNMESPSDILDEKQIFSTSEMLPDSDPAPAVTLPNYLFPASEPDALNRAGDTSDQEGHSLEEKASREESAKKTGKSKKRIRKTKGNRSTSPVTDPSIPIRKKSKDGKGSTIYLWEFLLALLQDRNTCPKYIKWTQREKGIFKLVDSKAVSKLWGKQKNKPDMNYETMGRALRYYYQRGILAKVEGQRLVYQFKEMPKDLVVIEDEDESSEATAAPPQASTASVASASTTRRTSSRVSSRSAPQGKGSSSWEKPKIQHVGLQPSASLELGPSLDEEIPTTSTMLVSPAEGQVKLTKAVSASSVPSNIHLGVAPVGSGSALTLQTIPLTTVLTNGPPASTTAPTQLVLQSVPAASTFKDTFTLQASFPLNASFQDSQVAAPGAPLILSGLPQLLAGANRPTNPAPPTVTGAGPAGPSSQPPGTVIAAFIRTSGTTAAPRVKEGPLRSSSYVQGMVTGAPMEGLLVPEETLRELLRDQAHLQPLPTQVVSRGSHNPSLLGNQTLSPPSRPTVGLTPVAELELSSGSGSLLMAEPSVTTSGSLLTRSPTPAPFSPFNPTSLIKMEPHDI
Outline: as §1

[15] = biological target: T9, ELK4 (Homo sapiens, UniProt P28324-2 1-405); conditions: protein: recombinant; tags: N-terminal GST; dsDNA, one strand shown
T9 sequence: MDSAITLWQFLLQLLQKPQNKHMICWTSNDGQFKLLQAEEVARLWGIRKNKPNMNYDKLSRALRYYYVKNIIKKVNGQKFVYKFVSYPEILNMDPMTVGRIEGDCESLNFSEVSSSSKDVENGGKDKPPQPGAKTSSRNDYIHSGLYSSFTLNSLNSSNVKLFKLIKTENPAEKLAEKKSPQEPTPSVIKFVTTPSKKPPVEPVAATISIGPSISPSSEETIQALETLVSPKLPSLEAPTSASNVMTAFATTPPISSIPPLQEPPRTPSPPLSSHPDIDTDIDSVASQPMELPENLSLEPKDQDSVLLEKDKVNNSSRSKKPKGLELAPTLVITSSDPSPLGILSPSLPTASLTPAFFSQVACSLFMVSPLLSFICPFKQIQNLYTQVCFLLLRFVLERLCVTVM
Outline: as §1

[16] = biological target: T10, ETV2 (Homo sapiens, UniProt O00321 1-342); conditions: protein: recombinant; tags: N-terminal GST; dsDNA, one strand shown
T10 sequence: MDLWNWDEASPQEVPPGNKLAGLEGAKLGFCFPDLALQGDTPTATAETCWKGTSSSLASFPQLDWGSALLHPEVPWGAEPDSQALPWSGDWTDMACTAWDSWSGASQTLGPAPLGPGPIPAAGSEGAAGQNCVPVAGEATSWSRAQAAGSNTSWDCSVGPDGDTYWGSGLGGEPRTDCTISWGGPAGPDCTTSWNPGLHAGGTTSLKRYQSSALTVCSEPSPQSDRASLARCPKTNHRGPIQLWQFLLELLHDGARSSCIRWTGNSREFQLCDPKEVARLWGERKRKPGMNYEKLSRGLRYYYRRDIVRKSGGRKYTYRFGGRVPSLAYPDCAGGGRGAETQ
Outline: as §1

[17] = biological target: T11, ELF3 (Homo sapiens, UniProt P78545 1-371); conditions: protein: recombinant; tags: N-terminal GST; dsDNA, one strand shown
T11 sequence: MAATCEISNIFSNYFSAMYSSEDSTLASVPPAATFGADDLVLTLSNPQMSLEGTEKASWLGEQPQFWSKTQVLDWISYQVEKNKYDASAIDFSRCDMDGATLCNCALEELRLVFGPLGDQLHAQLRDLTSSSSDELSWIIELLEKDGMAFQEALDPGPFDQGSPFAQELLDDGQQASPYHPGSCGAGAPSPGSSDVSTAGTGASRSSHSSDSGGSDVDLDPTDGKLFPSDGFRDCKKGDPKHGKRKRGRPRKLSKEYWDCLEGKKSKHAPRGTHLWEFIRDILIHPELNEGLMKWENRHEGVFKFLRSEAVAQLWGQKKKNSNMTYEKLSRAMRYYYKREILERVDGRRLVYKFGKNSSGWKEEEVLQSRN
Outline: as §1

[18] = biological target: CRX (Homo sapiens, UniProt O43186 1-299); conditions: protein: recombinant; tags: N-terminal GST; dsDNA, one strand shown
CRX, sequence (O43186 whole entry): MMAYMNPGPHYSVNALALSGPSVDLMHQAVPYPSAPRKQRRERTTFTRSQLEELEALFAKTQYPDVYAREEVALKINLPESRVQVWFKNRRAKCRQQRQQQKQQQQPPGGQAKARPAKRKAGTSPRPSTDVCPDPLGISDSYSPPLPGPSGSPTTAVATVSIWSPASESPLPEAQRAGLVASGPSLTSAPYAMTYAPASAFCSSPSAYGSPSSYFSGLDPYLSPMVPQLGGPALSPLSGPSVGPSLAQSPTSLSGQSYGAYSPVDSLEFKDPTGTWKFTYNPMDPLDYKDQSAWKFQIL
Outline: as §1

[19] = biological target: ETV1 (Homo sapiens, UniProt P50549 1-477); conditions: protein: recombinant; tags: N-terminal GST; dsDNA, one strand shown
ETV1, sequence (P50549 whole entry): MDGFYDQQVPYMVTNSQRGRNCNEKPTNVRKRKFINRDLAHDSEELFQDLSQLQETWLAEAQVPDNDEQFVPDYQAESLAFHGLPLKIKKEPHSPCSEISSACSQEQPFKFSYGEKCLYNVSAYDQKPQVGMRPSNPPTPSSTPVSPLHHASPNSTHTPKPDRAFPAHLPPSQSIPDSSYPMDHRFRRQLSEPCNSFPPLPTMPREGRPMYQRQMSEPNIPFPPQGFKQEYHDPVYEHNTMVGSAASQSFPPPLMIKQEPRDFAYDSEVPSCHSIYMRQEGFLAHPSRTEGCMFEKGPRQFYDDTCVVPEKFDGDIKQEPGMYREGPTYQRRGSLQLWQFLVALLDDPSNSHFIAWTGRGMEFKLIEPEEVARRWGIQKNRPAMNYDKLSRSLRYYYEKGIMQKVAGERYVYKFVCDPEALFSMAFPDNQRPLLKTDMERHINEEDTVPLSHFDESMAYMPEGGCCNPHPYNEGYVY
Outline: as §1

CATTTA
binding signal [1]: 1.28 fold enrichment (6-mer frequency, TF over GST control)
binding signal [2]: 1.23 fold enrichment (6-mer frequency, TF over GST control)
binding signal [3]: 1.31 fold enrichment (6-mer frequency, TF over GST control)
binding signal [4]: 1.25 fold enrichment (6-mer frequency, TF over GST control)
binding signal [5]: 1.27 fold enrichment (6-mer frequency, TF over GST control)
binding signal [6]: 1.32 fold enrichment (6-mer frequency, TF over GST control)
binding signal [7]: 1.26 fold enrichment (6-mer frequency, TF over GST control)
binding signal [8]: 1.18 fold enrichment (6-mer frequency, TF over GST control)
binding signal [9]: 1.23 fold enrichment (6-mer frequency, TF over GST control)
binding signal [10]: 1.23 fold enrichment (6-mer frequency, TF over GST control)
binding signal [11]: 1.22 fold enrichment (6-mer frequency, TF over GST control)
binding signal [12]: 1.13 fold enrichment (6-mer frequency, TF over GST control)
binding signal [13]: 1.17 fold enrichment (6-mer frequency, TF over GST control)
binding signal [14]: 1.14 fold enrichment (6-mer frequency, TF over GST control)
binding signal [15]: 1.17 fold enrichment (6-mer frequency, TF over GST control)
binding signal [16]: 1.34 fold enrichment (6-mer frequency, TF over GST control)
binding signal [17]: 1.2 fold enrichment (6-mer frequency, TF over GST control)
binding signal [18]: 1.36 fold enrichment (6-mer frequency, TF over GST control)
binding signal [19]: 1.22 fold enrichment (6-mer frequency, TF over GST control)
